The list is not random: actives were taken first. Their share in the collection is about 6.2%.
KB-3-1 cytotox = KB-3-1 parental cell cytotoxicity. KB-3-1 viability, CellTiter-Glo ATP luminescence, 72 h. 1.4% of 400,000 active. Potency, µM (highest dose often 46.1 µM), hits mostly cytotoxic; further: on the % scale 0 is the no-effect control and ±100 the full control effect; nearly all actives have a fitted effect of over 60% in size
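Using CellTiter-Glo luminescence, growth of non-resistant KB-3-1 adenocarcinoma cells is assessed 72 h after pin-tool compound addition at 37 °C. Normalized responses across the concentration series yield fitted curves.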
KB-V1 cytotox = KB-V1 MDR subline cytotoxicity. KB-V1 MDR cells viability, CellTiter-Glo, 72 h. Potency, µM (doses to about 46.1 µM), usual class: cytotoxic. 3.4% of 400,000 active. AID 1347076; further: on the % scale 0 is the no-effect control and ±100 the full control effect; nearly all actives have a fitted effect of over 60% in size
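Potencies derive from concentration-effect curves fitted to normalized luminescence (CellTiter-Glo) of KB-V1 cells treated for 72 h at 37 degrees C in phenol-red-free DMEM containing 10% FBS.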
HT1080NT lethal = kills 2HG-producing HT-1080-NT fibrosarcoma cells; HT-1080-NT fibrosarcoma viability, CellTiter-Glo ATP luminescence, 48 h; Potency, µM (highest dose often 46.1 µM), for inactives: at the top dose activity, negative = less viability, most hits filed as cytotoxic; 1.6% of 360,000 active;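 further: NT is the 2HG producing partner of a matched IDH1 knockdown line; 0% = DMSO-treated cells and -100% = media-only wells without cells; nearly all actives have a fitted effect of over 55% in size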
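Toxicity toward the 2HG-producing NT line was scored as %Activity, normalised to DMSO and no-cell wells, from CellTiter-Glo luminescence after 48 hours' treatment.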
HT1080 IDH1KD tx = kills HT-1080 cells with IDH1 knockdown; HT-1080 IDH1 knockdown viability, ATP luminescence, 48 h; 2% of 360,000 active; Potency, µM (top dose mostly 46.1 µM), without a hit: at the top dose activity, negative = toxicity, usual class: cytotoxic;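 further: 0% = DMSO wells and -100% = cell-free medium wells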
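After a 2 h attachment period, IDH1KD HT-1080 cells took pin-transferred compound for 48 h at 37 °C; ATP-based luminescence after 10 min room-temperature reagent incubation reported viability.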
ATXN2 expr inh = ATXN2 expression inhibition; HEK-293 ATXN2-luciferase reporter, luminescence, 24 h; AID 1745845; 0.72% of 360,000 active; Potency, µM (series often up to 57 µM), for inactives: at the top dose activity change, negative = inhibition, hits mostly inhibitors; further: on the % scale 0 is the no-effect control and ±100 the full control effect; nearly all actives have a fitted effect of over 55% in size
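ATXN2-luciferase reporter cells (luciferase flanked by upstream and downstream ATXN2 gene portions) were treated 24 h at 37 °C with compounds at up to 57 uM. SteadyGlo luminescence gave expression; GF-AFC fluorescence gave viability.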
ATXN viability = reduces viability in counter-screen for ATXN expression inhibitors; Potency, µM (series often up to 56.7 µM), usual class: cytotoxic; 0.49% of 400,000 active; S2 cells (HEK-293 line with an ATXN2-luciferase reporter) viability, CellTiter-Fluor protease fluorescence, 24 h; AID 651635; further: nearly all actives have a fitted effect of over 40% in size
Active calls of the source: *; i = inactive; u = inconclusive; x = no result given. The call rests on the fitted dose curve; in most records, active means well fitted curve in the direction sought with a large enough effect; inconclusive means small, poorly fitted or top-dose-only effect, or another doubt; inactive means no such curve, though single readings can be large; an effect the other way counts as inactive or inconclusive. Potency means the concentration at half of the fitted maximal effect.

SMILES | KB-3-1 cytotox | KB-V1 cytotox | HT1080NT lethal | HT1080 IDH1KD tx | ATXN2 expr inh | ATXN viability
O=C(c1ccc2[nH]ccc2c1)N1CCOc2ccc(CN3CCN(c4ccccn4)CC3)cc2C1 | x | x | x | x | x | i
CN(Cc1ccccc1)C(=O)C1CCC(CNS(=O)(=O)c2cccc3cccnc23)CC1 (centres undefined) | i | 9.2µM* | -2% | -5% | x | u
COC(=O)c1c(NC(=O)Cc2coc3cc(C)ccc23)sc2c1CCC2 | i | i | x | x | 15% | i
CCOc1ccc(C(=O)N2CCN(Cc3cc(=O)n4nc(-c5cccc(OC)c5)sc4n3)CC2)cc1 | i | i | x | x | -23% | u
CCc1ccc(OCC(=O)N/N=C(\C)c2ccccc2OC(F)F)cc1 | i | 16µM* | -11% | -8% | -10% | i
COc1cccc(CN(C(=O)c2cccc(C)c2)C2CCS(=O)(=O)C2)c1 (centres undefined) | i | i | x | x | x | x
CCCN(CC(=O)Nc1ccccc1OC)C(=O)CNC(=O)c1ccc(C)s1 | i | i | 14% | 10% | -4% | i
COc1ccccc1NC(=O)Cn1c(=O)n(CCCCCC(=O)NCc2ccccc2)c(=O)c2sccc21 | i | i | x | x | -9% | i
COc1cc(Cl)cc2c1Sc1ccccc1/C2=C/CCN(C)C | u | u | u | u | -5% | i
Cc1ccc(C)c(CN2C(=O)c3ccccc3S(=O)c3ccc(C(=O)N(C)Cc4ccccc4)cc32)c1 (centres undefined) | i | i | x | x | u | i
CCOc1ccc(OCCNC(=O)c2ccc3c(c2)nnn3CC)cc1 | i | 23µM* | -6% | -6% | 11% | i
COc1ccc(Nc2ccc3c(c2)=NC2(CCCCC2)[N+]=3[O-])cc1 | 15µM* | u | u | u | u | x
O=C(Cc1ccccc1F)Nc1ccc(S(=O)(=O)N2CCCCC2)cc1 | i | i | -17% | -9% | -6% | i
CCN(CC)CCN(C)C(c1cc2ccccc2o1)c1nnnn1C(C)(C)C (centres undefined) | i | u | 0% | -12% | -1% | u
Cc1cc(C)c2sc(N(CCCN(C)C)C(=O)c3ccc(S(=O)(=O)N(C)Cc4ccccc4)cc3)nc2c1 | u | 21µM* | -18% | -22% | u | x
Cc1sc2ncnc(N3CCC(C(=O)Nc4ccc(Br)cc4Br)CC3)c2c1C | u | 5.8µM* | 9% | 18% | -31% | i
COc1cccc(Cn2c3ccc(NC(=O)CCc4ccc(F)cc4)cc3c(=O)n2C)c1 | 4.1µM* | u | u | 4.1µM* | -11% | u
CCc1ccc(NC(=O)C(C)OC(=O)c2ccc(NS(=O)(=O)c3ccc(C)c([N+](=O)[O-])c3)cc2)cc1 (centres undefined) | 23µM* | u | u | u | -25% | u
O=C(/C=C\c1cccs1)c1c(O)ccc2ccc(=O)oc12 | u | i | u | 23µM* | -1% | i
CCOC(=O)c1cnc2c(Cl)c(Cl)ccc2c1N1CCN(C)CC1 | i | u | 15µM* | 16µM* | -18% | i
COc1ccc(Nc2nc3cc(-c4sccc4C)sc3c(=O)n2C)cc1OC | 5.8µM* | 6.5µM* | u | 1.3µM* | -18% | i
Cc1ccc(OCCCCn2c(-c3ccc(Cl)cc3)nc3ccccc3c2=O)cc1 | i | i | x | x | 0% | i
Cc1ccc(NS(=O)(=O)c2cc(C(=O)O)ccc2Cl)cc1 | i | u | 0% | -13% | 6% | i
CC(=O)c1ccc(OCCCC(=O)Nc2cc(S(=O)(=O)N3CCCCC3)ccc2C)cc1 | i | i | -13% | -13% | -16% | u
Cc1ccnc2c(Cl)c(Cl)ccc12 | i | i | x | x | x | x
SMILES | KB-3-1 cytotox | KB-V1 cytotox | HT1080NT lethal | HT1080 IDH1KD tx | ATXN2 expr inh | ATXN viability
COCCOc1ccc(C(F)(F)F)cc1NC(=O)c1ccccc1 | i | i | 10% | 20% | -7% | i
COC(=O)CC1C(=O)NCCN1C(=O)CN1Cc2ccccc2OC(c2ccccc2)C1 (centres undefined) | x | x | x | x | x | i
CC(C)CN(CC(C)C)c1ccc(/C=C/c2ccnc3ccccc23)cc1 | i | i | x | x | x | x
CCc1nc2cccnc2n1-c1ccc(CC(=O)O)cc1 | i | i | 10% | 12% | -2% | i
Cc1ccc(-n2c(C)cc(C(=O)CN3CCOCC3)c2C)cc1C | i | u | -2% | -1% | x | i
COC(=O)c1cc2sc(C)cc2n1CC(=O)Nc1ccc(C)cc1Cl | i | i | x | x | 8% | i
CC(C)[C@H](NC(=O)OC(C)(C)C)c1nnc(S(=O)(=O)Cc2c(F)cccc2Cl)o1 | i | u | 6.3µM* | 4µM* | u | x
CCn1c(CCNC(=O)c2ccc(OC)c(OC)c2)nc2ccccc21 | i | 3.7µM* | 9% | 3% | -11% | i
COc1ccc(CN2C(=O)C(C)Nc3ncnc(N4CCOCC4)c32)cc1 (centres undefined) | u | 18µM* | u | 15µM* | 1% | i
CCOC(=O)CSC1=NC(=O)/C(=C\c2ccc(Cl)cc2)S1 | u | u | -25% | u | 25µM* | u
COc1ccccc1Nc1nnc(SCC2CCCCO2)s1 (centres undefined) | 16µM* | 9.2µM* | 16µM* | 15µM* | -16% | i
Cc1ccc(NC(=O)/C=C/c2ccc([N+](=O)[O-])s2)cc1 | u | u | u | u | -18% | i
Cc1ccc(NCC(=O)c2ccc([N+](=O)[O-])cc2)cc1 | i | i | 10% | -21% | 21% | i
O=C(c1[nH]nc2c1CCc1ccccc1-2)N1CCN(Cc2ccc3c(c2)OCO3)CC1 | 12µM* | u | u | u | -33% | i
CCCCNc1ncnc2c1cnn2-c1ccccc1 | 6.5µM* | u | u | 15µM* | 42% | u
O=C(Nc1cc(F)ccc1F)c1cnn2c1NC(=C1CC1)C=C2C(F)F | i | u | x | x | x | x
CC1CC(C)CN(C(=O)Cn2c(SCC(=O)N3CCc4ccccc4C3)nc3ccccc32)C1 (centres undefined) | i | i | -23% | -8% | -11% | u
COc1cccc(C(=O)Nc2c(C(=O)N3CCN(c4ccc(F)cc4)CC3)oc3ccccc23)c1 | i | u | x | x | 1% | i
CCOC(=O)C(C)Oc1cccc2c(=O)n(CC(=O)Nc3ccc4c(c3)OCCO4)ccc12 (centres undefined) | i | i | -6% | 14% | u | i

Source: PubChem
